# Experimental data: PubChem BioAssay (EPA / NIEHS)
# “And” between values parts separate entries of the source, which are not always exact repeats. Identical values can stand only once. Records with an inconclusive call do not appear. More than one record can exist for a structure, and the calls need not agree. The source made the active and inactive calls. The calls were made as follows: active = hit-call score of the fitted dose curve at least 0.9, where 1 is the maximum; inconclusive = response in the unintended direction; inactive = score below 0.9.
# Assays:
# [1] = ATG_XTT_Cytotoxicity: Cytotoxicity Assessment in the Attagene TRANS-FACTORIAL HepG2 Assay (AID 2283584);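 as to AC50: cells exposed to compound for 24 h before reading; active means loss of viability signal versus DMSO baseline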
# Procedure, shortened: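 Viability endpoint from XTT after 24 h chemical exposure of reporter-transfected human HepG2 liver cells; signal loss fitted relative to DMSO negative control.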
# [2] = target: Cellular tumor antigen p53 (Homo sapiens) (UniProt P04637); assay: TOX21_p53_BLA_p2_ratio: Tox21 HCT-116 p53 Agonism Beta-lactamase Assay, Ratio, Phase 2 (AID 2283592)
# Cellular tumor antigen p53 (Homo sapiens), sequence (P04637 whole entry, looked up): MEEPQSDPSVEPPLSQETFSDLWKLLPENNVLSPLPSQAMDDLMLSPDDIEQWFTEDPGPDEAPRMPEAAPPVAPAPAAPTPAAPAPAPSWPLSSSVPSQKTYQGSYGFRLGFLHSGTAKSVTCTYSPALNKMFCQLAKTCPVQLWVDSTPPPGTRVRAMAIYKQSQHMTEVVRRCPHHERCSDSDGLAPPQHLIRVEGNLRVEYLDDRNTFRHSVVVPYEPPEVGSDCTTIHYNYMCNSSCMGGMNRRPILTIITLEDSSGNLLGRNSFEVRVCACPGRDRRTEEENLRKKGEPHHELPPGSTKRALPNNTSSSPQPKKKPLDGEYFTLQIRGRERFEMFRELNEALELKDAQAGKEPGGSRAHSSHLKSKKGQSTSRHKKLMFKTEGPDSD
# Procedure, shortened: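 Read-out is the blue/green (460/530 nm, 405 nm excitation) ratio after 2 h CCF4-AM loading, fitted as gain versus DMSO. Compounds, pinned at 217-fold dilution from DMSO stocks, stayed 16 h on HCT-116 beta-lactamase reporter cells seeded 5 h earlier.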
# [3] = TOX21_p53_BLA_p3_viability: Viability Assessment in the Tox21 HCT-116 p53 Agonism Beta-lactamase Assay, Phase 3 (AID 2283593);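 also: cells exposed to compound for 16 h before reading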
# Procedure, shortened: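 Cellular ATP was quantified by CellTiter-Glo luminescence, read after 30 min at room temperature. Beforehand, HCT116 cells (4000/well) received compound 5 h post-seeding, 217-fold diluted from DMSO, then incubated 16 h at 37C.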
# [4] = target: Cellular tumor antigen p53 (Homo sapiens) (UniProt P04637); assay: TOX21_p53_BLA_p3_ratio: Tox21 HCT-116 p53 Agonism Beta-lactamase Assay, Ratio, Phase 3 (AID 2283596)
# Procedure, shortened: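 Cells were seeded at 4000/well, rested 5 h at 37C, then dosed with DMSO compound solutions (217-fold dilution) for 16 h. CCF4-AM substrate was loaded for 2 h at room temperature, and the 460/530 nm emission ratio was fitted for gain of signal versus DMSO.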
# [5] = TOX21_p53_BLA_p4_viability: Viability Assessment in the Tox21 HCT-116 p53 Agonism Beta-lactamase Assay, Phase 4 (AID 2283597);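 also: hits lower the luminescence signal meaning cytotoxicity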
# Procedure, shortened: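 Cytotoxicity as reduced cellular ATP (CellTiter-Glo luminescence, 30 min room temperature), measured in the same wells following the CCF4 FRET p53 reading. Human HCT-116 cells received compounds in DMSO (217-fold dilution) for 16 h.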
# [6] = TOX21_p53_BLA_p5_viability: Viability Assessment in the Tox21 HCT-116 p53 Agonism Beta-lactamase Assay, Phase 5 (AID 2283600)
# Procedure, shortened: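 Viability came from CellTiter-Glo ATP luminescence, read after 30 min at room temperature. Before this, HCT-116 p53-bla cells (4000/well) had 16 hours of compound exposure at 37C, with DMSO stocks diluted 217-fold on transfer.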
# [7] = target: Cellular tumor antigen p53 (Homo sapiens) (UniProt P04637); assay: TOX21_p53_BLA_p4_ratio: Tox21 HCT-116 p53 Agonism Beta-lactamase Assay, Ratio, Phase 4 (AID 2283601)
# Procedure, shortened: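 Signal is the blue/green (460nm/530nm) ratio of cleaved versus uncleaved CCF4-AM substrate, read after 2 h substrate loading. Cells were HCT116 carrying the p53-responsive beta-lactamase reporter, dosed 16 h at 37C, 5% CO2; CellTiter-Glo measured in parallel.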
# [8] = target: Cellular tumor antigen p53 (Homo sapiens) (UniProt P04637); assay: TOX21_p53_BLA_p5_ratio: Tox21 HCT-116 p53 Agonism Beta-lactamase Assay, Ratio, Phase 5 (AID 2283599)
# Procedure, shortened: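 Beta-lactamase reporter ratio (blue 460 nm over green 530 nm, 405 nm excitation) after 2 h CCF4-AM loading, in HCT-116 cells exposed 16 h at 37 C to compounds pinned at 217-fold dilution. Increases relative to DMSO baseline scored.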
# [9] = TOX21_p53_BLA_p2_viability: Viability Assessment in the Tox21 HCT-116 p53 Agonism Beta-lactamase Assay, Phase 2 (AID 2283591);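 also: compound exposure lasted 16 h at 37 °C; actives lower the ATP signal meaning cytotoxicity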
# Procedure, shortened: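 Cytotoxicity readout: CellTiter-Glo ATP luminescence, 30 min at room temperature, after the beta-lactamase read. Cells were HCT116 exposed 16 h at 37C to compounds pin-transferred at 217-fold dilution from DMSO stocks.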
compound,measurement,setting,value
CN(C)c1ccc(N=O)cc1,outcome,[1],inactive
same,AC50,[2],75.7 µM (active)
same,outcome,[2],inactive
same,AC50,[3],88.2 µM (active) and 80.8 µM (active)
same,outcome,[4],inactive
same,AC50,[5],70.4 µM (active) and 69.5 µM (active)
same,AC50,[6],74.2 µM (active) and 79.4 µM (active)
same,AC50,[7],86.9 µM (active)
same,outcome,[7],inactive
C=CCCl,outcome,[1],inactive
same,outcome,[2],inactive
same,outcome,[3],inactive
same,outcome,[4],inactive
same,outcome,[8],inactive
Cc1cc(C(C)(C)c2ccc(O)c(C)c2)ccc1O,outcome,[1],inactive
same,outcome,[9],inactive
same,AC50,[2],30.2 µM (active)
same,outcome,[4],inactive
same,outcome,[8],inactive
same,outcome,[6],inactive
same,AC50,[7],41.9 µM (active)
CC(C)(C#N)N=NC(C)(C)C#N,outcome,[1],inactive
same,outcome,[2],inactive
same,outcome,[3],inactive
same,outcome,[4],inactive
same,outcome,[8],inactive
same,outcome,[6],inactive
same,outcome,[7],inactive
CCCCCCCCCCCCN(C)C,outcome,[1],inactive
same,outcome,[2],inactive
same,outcome,[3],inactive
same,outcome,[4],inactive
same,outcome,[5],inactive
same,outcome,[6],inactive
CCOC(=O)C(SP(=S)(OC)OC)c1ccccc1 (centres undefined),outcome,[1],inactive
same,outcome,[2],inactive
same,outcome,[3],inactive
same,outcome,[4],inactive
same,outcome,[8],inactive
same,outcome,[6],inactive
same,outcome,[7],inactive
Cc1cc(C(F)(C(F)(F)F)C(F)(F)F)ccc1NC(=O)c1cccc(I)c1C(=O)NC(C)(C)CS(C)(=O)=O,outcome,[1],inactive
same,outcome,[2],inactive
same,outcome,[3],inactive
same,outcome,[4],inactive
same,outcome,[8],inactive
same,outcome,[6],inactive
same,AC50,[7],56.9 µM (active)
O=C(CCl)Nc1ccccc1,outcome,[1],inactive
same,outcome,[2],inactive
same,outcome,[3],inactive
same,outcome,[4],inactive
same,outcome,[5],inactive
same,outcome,[8],inactive
same,outcome,[7],inactive
C=C(C)[C@@H]1CC=C(C=O)CC1,outcome,[1],inactive
same,outcome,[2],inactive
same,outcome,[3],inactive
same,outcome,[4],inactive
same,outcome,[8],inactive
same,outcome,[7],inactive
O=C(Cl)OCCOCCOC(=O)Cl,outcome,[1],inactive
same,outcome,[9],inactive
same,outcome,[2],inactive
same,outcome,[4],inactive
same,outcome,[6],inactive
same,outcome,[7],inactive
Nc1cccnc1,outcome,[1],inactive
same,outcome,[2],inactive
same,outcome,[3],inactive
same,outcome,[4],inactive
same,outcome,[8],inactive
same,outcome,[6],inactive
same,outcome,[7],inactive
CCNc1nc(NCC)nc(SC)n1,outcome,[1],inactive
same,outcome,[2],inactive
same,outcome,[3],inactive
same,outcome,[4],inactive
same,outcome,[5],inactive
same,outcome,[8],inactive
same,outcome,[6],inactive
O=S1(=O)OC(c2cc(Br)c(O)c(Br)c2)(c2cc(Br)c(O)c(Br)c2)c2ccccc21,outcome,[1],inactive
same,outcome,[9],inactive
same,AC50,[3],8.86 µM (active)
same,AC50,[5],52.4 µM (active)
same,outcome,[6],inactive
same,outcome,[7],inactive
CCCCN(CCCCO)N=O,outcome,[1],inactive
same,outcome,[9],inactive
same,outcome,[3],inactive
same,outcome,[5],inactive
same,outcome,[6],inactive
CCN(CC)C(=O)C(Cl)=C(C)OP(=O)(OC)OC,outcome,[1],inactive
same,outcome,[2],inactive
same,outcome,[3],inactive
same,outcome,[4],inactive
same,outcome,[5],inactive
same,outcome,[8],inactive
same,outcome,[6],inactive
same,outcome,[7],inactive
N#CCCC(Br)(C#N)CBr (centres undefined),outcome,[1],inactive
same,outcome,[2],inactive
same,outcome,[3],inactive
same,AC50,[4],70.8 µM (active)
same,outcome,[5],inactive
same,outcome,[7],inactive
Nc1nc(=S)[nH][nH]1,outcome,[1],inactive
same,outcome,[9],inactive
same,outcome,[2],inactive
same,outcome,[8],inactive
same,outcome,[6],inactive
CC(=Cc1ccccc1)[N+](=O)[O-],AC50,[1],23.6 µM (active)
same,outcome,[9],inactive
same,outcome,[3],inactive
same,outcome,[8],inactive
same,outcome,[6],inactive
same,outcome,[7],inactive
O=C(CBr)c1ccc(O)cc1,outcome,[1],inactive
same,outcome,[2],inactive
same,outcome,[3],inactive
same,outcome,[4],inactive
same,outcome,[8],inactive
same,outcome,[6],inactive
same,outcome,[7],inactive
OCC(c1ccc(Cl)cc1)c1ccc(Cl)cc1,outcome,[1],inactive
same,AC50,[2],80.1 µM (active)
same,outcome,[3],inactive
same,outcome,[4],inactive
same,AC50,[5],71.1 µM (active)
same,AC50,[8],86.8 µM (active)
same,AC50,[6],70.4 µM (active)
same,AC50,[7],85.2 µM (active)
CCOP(=S)(OCC)OP(=S)(OCC)OCC,outcome,[1],inactive
same,outcome,[2],inactive
same,outcome,[3],inactive
same,outcome,[4],inactive
same,outcome,[5],inactive
same,outcome,[8],inactive
same,outcome,[7],inactive
C[C@H]1C(=O)O[C@@H]2CCN3CC=C(COC(=O)[C@](C)(O)[C@]1(C)O)[C@H]23,outcome,[1],inactive
same,outcome,[2],inactive
same,outcome,[3],inactive
same,outcome,[4],inactive
same,outcome,[8],inactive
same,outcome,[6],inactive
same,outcome,[7],inactive
[F][Sn]([c]1ccccc1)([c]1ccccc1)[c]1ccccc1,AC50,[1],1.35 µM (active)
same,AC50,[2],10.1 µM (active)
same,AC50,[3],13.3 µM (active)
same,AC50,[4],13.5 µM (active)
same,AC50,[5],3.96 µM (active)
same,AC50,[6],13.2 µM (active)
same,AC50,[7],12 µM (active)
O=NN1CCOCC1,outcome,[1],inactive
same,outcome,[2],inactive
same,outcome,[3],inactive
same,outcome,[4],inactive
same,outcome,[8],inactive
same,outcome,[7],inactive
Clc1ccc(C(Cl)(Cl)Cl)cn1,outcome,[1],inactive
same,outcome,[9],inactive
same,outcome,[3],inactive
same,outcome,[5],inactive
same,outcome,[8],inactive
same,outcome,[6],inactive
ClCCCCl,outcome,[1],inactive
same,outcome,[2],inactive
same,outcome,[3],inactive
same,outcome,[5],inactive
same,outcome,[6],inactive
N#Cc1ccc(Cl)cc1,outcome,[1],inactive
same,outcome,[2],inactive
same,outcome,[5],inactive
same,outcome,[8],inactive
same,outcome,[6],inactive
same,outcome,[7],inactive
CCCSP(=S)(OCC)Oc1ccc(SC)cc1 (centres undefined),outcome,[1],inactive
same,outcome,[8],inactive
same,outcome,[7],inactive
CCCCCCCCCCCCCCC(Br)C(=O)O (centres undefined),outcome,[1],inactive
same,AC50,[3],41.4 µM (active)
same,AC50,[4],75.3 µM (active)
same,outcome,[5],inactive
same,AC50,[6],70.3 µM (active)
same,outcome,[7],inactive
BrCc1ccc(Br)cc1,outcome,[1],inactive
same,outcome,[2],inactive
same,outcome,[3],inactive
same,outcome,[6],inactive
same,outcome,[7],inactive
C=CC(=O)NC(C)(C)CC(C)=O,outcome,[1],inactive
same,outcome,[4],inactive
same,outcome,[5],inactive
same,outcome,[6],inactive
COc1ccc(N)cc1,outcome,[1],inactive
same,outcome,[5],inactive
same,outcome,[6],inactive
same,outcome,[7],inactive
O=CCCl,outcome,[1],inactive
same,outcome,[2],inactive
same,outcome,[3],inactive
same,outcome,[4],inactive
same,outcome,[7],inactive
C=CCc1ccccc1O,outcome,[1],inactive
same,outcome,[2],inactive
same,outcome,[3],inactive
same,outcome,[4],inactive
same,outcome,[8],inactive
same,outcome,[7],inactive
CNC(=O)O/N=C/C(C)(C)S(C)(=O)=O,outcome,[1],inactive
same,outcome,[2],inactive
same,outcome,[5],inactive
same,outcome,[8],inactive
same,outcome,[6],inactive
